Experimental data published in PubChem BioAssay (NCI).
The panel holds about 79,000 compounds, 15% with a hit somewhere; the sample as a whole holds those more often. Activity calls are given as the source filed them. Cut-off read from the data, not from the text of the source: active = growth inhibition above about 70%; inactive = the rest.

Legend:
[1] = NCI Yeast Anticancer Drug Screen. Data for the rad52 strain (AID 147);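 note: 0% = growth of vehicle-treated control cultures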; settings: S. cerevisiae rad52 mutant growth inhibition, hits give high values
In short: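 The repair-mutant yeast strain was incubated with compounds, then growth was read and inhibition derived relative to vehicle.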

[2] = NCI Yeast Anticancer Drug Screen. Data for the wt1 strain (AID 149);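 note: 0% = growth of vehicle-treated wt1 cultures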; settings: S. cerevisiae wt1 strain (SPY 50644) growth inhibition, hits give high values
In short: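 Compounds are added to wt1 yeast cultures. Growth is then measured. Inhibition is expressed relative to vehicle-treated controls.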

[3] = NCI Yeast Anticancer Drug Screen. Data for the rad50EPP+ strain (AID 151);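 note: 0% = growth of vehicle-treated control cultures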; settings: S. cerevisiae rad50 mutant strain, hits give high values
In short: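 Vehicle-normalised growth inhibition; rad50EPP+ yeast strain, altered in DNA damage repair, compound-treated.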

[4] = NCI Yeast Anticancer Drug Screen. Data for the mgt1 strain (AID 153); settings: S. cerevisiae mgt1 mutant growth inhibition, hits give high values
In short: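 Vehicle-normalized growth inhibition is determined in mgt1 yeast, a strain selected for a defined alteration in DNA repair or cell cycle control.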

[5] = NCI Yeast Anticancer Drug Screen. Data for the rad50 strain (AID 155);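 note: 0% = growth of vehicle-only cultures of the same strain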; settings: S. cerevisiae rad50 strain growth inhibition, hits give high values
In short: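 Inhibition values express reduced yeast growth in compound-treated cultures relative to vehicle-treated controls.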

[6] = NCI Yeast Anticancer Drug Screen. Data for the mec2-1 strain (AID 157); settings: S. cerevisiae mec2-1 strain, hits give high values
In short: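 Mutant yeast (mec2-1) grown with compound; growth inhibition relative to vehicle control reported.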

[7] = NCI Yeast Anticancer Drug Screen. Data for the rad14 strain (AID 159);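 note: 0% = growth of vehicle-treated control cultures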; settings: S. cerevisiae rad14 strain growth inhibition, hits give high values
In short: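 A mutant yeast strain defective in DNA damage repair is treated with compound; inhibition of its growth is scored against untreated, vehicle-exposed cultures.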

[8] = NCI Yeast Anticancer Drug Screen. Data for the sgs1 mgt1 strain (AID 161);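 note: 0% = growth of cultures given vehicle only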; settings: S. cerevisiae sgs1 mgt1 strain, hits give high values
In short: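 Yeast cells carrying a defined DNA-repair defect were exposed to test compounds. Growth inhibition was measured relative to vehicle-treated controls.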

[9] = NCI Yeast Anticancer Drug Screen. Data for the CLN2oe strain (AID 163);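 note: 0% = growth of vehicle-only control cultures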; settings: S. cerevisiae CLN2oe strain, hits give high values
In short: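 Compounds are applied to yeast harbouring a defined cell-cycle control change; reduced growth compared with vehicle-treated controls gives the value.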

[10] = NCI Yeast Anticancer Drug Screen. Data for the cln2 rad14 strain (AID 165);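 note: 0% = growth equal to vehicle treated cultures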; settings: S. cerevisiae cln2 rad14 strain, hits give high values
In short: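 Readout is yeast growth inhibition versus vehicle-treated controls, using a strain with cln2 and rad14 alterations exposed to compound.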

[11] = NCI Yeast Anticancer Drug Screen. Data for the wt2 strain (AID 169);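 note: 0% = growth of vehicle-treated yeast cultures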; settings: S. cerevisiae wt2 strain growth inhibition, hits give high values
In short: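 Against vehicle-treated controls, the growth of yeast exposed to each compound was compared, and the inhibition was recorded.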

[12] = NCI Yeast Anticancer Drug Screen. Data for the mlh1 strain (AID 171);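 note: 0% = growth of vehicle-treated control cultures of the same strain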; settings: S. cerevisiae mlh1 strain growth inhibition, hits give high values
In short: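 Measured: yeast growth. Reference: vehicle-treated controls. Organism: strain with a defined alteration affecting DNA damage repair or cell cycle control, treated with compound.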

[13] = NCI Yeast Anticancer Drug Screen. Data for the sgs1 strain (AID 173);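 note: 0% = growth of vehicle-only control cultures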; settings: S. cerevisiae sgs1 mutant, hits give high values
In short: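 Each compound was added to cultures of the altered yeast strain. Growth was recorded, and inhibition was derived by comparison with vehicle controls.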

[14] = NCI Yeast Anticancer Drug Screen. Data for the mlh1 rad18 strain (AID 175); settings: S. cerevisiae mlh1 rad18 strain growth inhibition, hits give high values
In short: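 Genetically defined yeast (DNA repair-deficient) exposed to compounds; growth inhibition determined relative to vehicle.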

[15] = NCI Yeast Anticancer Drug Screen. Data for the rad18 strain (AID 177); settings: S. cerevisiae rad18 mutant growth inhibition, hits give high values
In short: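 Vehicle-treated cultures served as the baseline for scoring compound-induced growth inhibition in DNA-repair-mutant yeast.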

[16] = NCI Yeast Anticancer Drug Screen. Data for the bub3 strain (AID 167); settings: S. cerevisiae bub3 mutant strain, hits give high values
In short: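 Steps: expose the mutant yeast strain to compound; grow alongside vehicle-treated cultures; measure growth; express inhibition against the vehicle cultures.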

[17] = at 5.0 µM (retest, dose inferred, filed as 0.5)
[18] = at 50.0 µM (retest, dose inferred, filed as 5.0)

Measured: growth inhibition

CCC/C(Cl)=N\OC(=O)Nc1ccc(Br)cc1
inactive: [1]; at 1.2 µM 58% | [1]; at 3.7 µM 69% | [2]; at 1.2 µM 13% | [2]; at 3.7 µM 14% | [2]; at 11.0 µM 58% | [3]; at 1.2 µM 26% | [3]; at 3.7 µM 31% | [3]; at 11.0 µM 56% | [4]; at 1.2 µM 9% | [4]; at 3.7 µM 16% | [5]; at 1.2 µM 32% | [5]; at 3.7 µM 40% | [5]; [17] 9% | [6]; at 1.2 µM 16% | [6]; at 3.7 µM 27% | [6]; [17] -16% | [7]; at 1.2 µM 32% | [7]; at 3.7 µM 33% | [8]; [17] 9% | [9]; at 1.2 µM 10% | [9]; at 3.7 µM 15% | [10]; [17] -22% | [11]; at 1.2 µM 25% | [11]; at 3.7 µM 33% | [12]; at 1.2 µM 14% | [12]; at 3.7 µM 19% | [13]; at 1.2 µM 65% | [13]; at 3.7 µM 62% | [14]; [17] 61%
active: [1]; at 11.0 µM 94% | [1]; at 33.0 µM 98% | [1]; at 100.0 µM 98% | [2]; at 33.0 µM 97% | [2]; at 100.0 µM 98% | [3]; at 33.0 µM 77% | [3]; at 100.0 µM 81% | [4]; at 11.0 µM 82% | [4]; at 33.0 µM 98% | [4]; at 100.0 µM 99% | [5]; at 11.0 µM 86% | [5]; at 33.0 µM 97% | [5]; [18] 99% | [5]; at 50.0 µM 88.2% | [5]; at 100.0 µM 98% | [6]; at 11.0 µM 77% | [6]; at 33.0 µM 98% | [6]; [18] 99% | [6]; at 50.0 µM 92% | [6]; at 100.0 µM 99% | [7]; at 11.0 µM 90% | [7]; at 33.0 µM 98% | [7]; at 100.0 µM 99% | [8]; [18] 99% | [8]; at 50.0 µM 84% | [9]; at 11.0 µM 84% | [9]; at 33.0 µM 98% | [9]; at 100.0 µM 99% | [10]; [18] 99% | [10]; at 50.0 µM 89.8% | [11]; at 11.0 µM 90% | [11]; at 33.0 µM 98% | [11]; at 100.0 µM 99% | [12]; at 11.0 µM 76% | [12]; at 33.0 µM 97% | [12]; at 100.0 µM 98% | [13]; at 11.0 µM 94% | [13]; at 33.0 µM 98% | [13]; at 100.0 µM 98% | [14]; [18] 99% | [14]; at 50.0 µM 83.8% | [15]; at 1.2 µM 71% | [15]; at 3.7 µM 77% | [15]; at 11.0 µM 93% | [15]; at 33.0 µM 97% | [15]; at 100.0 µM 98%

C[C@H](CCC(=O)NN)[C@H]1CC[C@H]2[C@@H]3CC[C@@H]4C[C@H](O)CC[C@]4(C)[C@H]3CC[C@]12C
inactive: [1]; at 1.2 µM -2% | [1]; at 3.7 µM 0% | [1]; at 11.0 µM 0% | [1]; at 33.0 µM 6% | [1]; at 100.0 µM 10% | [2]; at 1.2 µM 1% | [2]; at 3.7 µM 0% | [2]; at 11.0 µM 0% | [2]; at 33.0 µM 0% | [2]; at 100.0 µM 3% | [3]; at 1.2 µM 0% | [3]; at 3.7 µM 4% | [3]; at 11.0 µM 4% | [3]; at 33.0 µM 6% | [3]; at 100.0 µM 18% | [4]; at 1.2 µM 0% | [4]; at 3.7 µM -1% | [4]; at 11.0 µM 1% | [4]; at 33.0 µM -1% | [4]; at 100.0 µM 2% | [5]; at 1.2 µM 1% | [5]; at 3.7 µM 1% | [5]; [17] 12% | [5]; at 11.0 µM 9% | [5]; at 33.0 µM -1% | [5]; [18] 45% | [5]; at 50.0 µM 60% | [5]; at 100.0 µM 5% | [6]; at 1.2 µM 3% | [6]; at 3.7 µM 3% | [6]; [17] 0% | [6]; at 11.0 µM 3% | [6]; at 33.0 µM 5% | [6]; [18] 7% | [6]; at 50.0 µM 40.2% | [6]; at 100.0 µM 17% | [7]; at 1.2 µM 0% | [7]; at 3.7 µM -3% | [7]; at 11.0 µM 0% | [7]; at 33.0 µM -5% | [7]; at 100.0 µM 12% | [8]; [17] 3% | [8]; [18] 51% | [8]; at 50.0 µM 35.3% | [9]; at 1.2 µM -4% | [9]; at 3.7 µM 2% | [9]; at 11.0 µM 5% | [9]; at 33.0 µM 2% | [9]; at 100.0 µM 16% | [10]; [17] -4% | [10]; [18] 54% | [10]; at 50.0 µM 54.4% | [16]; at 1.2 µM -3% | [16]; at 3.7 µM 1% | [16]; [17] -18% | [16]; at 11.0 µM 8% | [16]; at 33.0 µM 1% | [16]; at 100.0 µM -3% | [11]; at 1.2 µM -2% | [11]; at 3.7 µM -2% | [11]; at 11.0 µM -2% | [11]; at 33.0 µM -1% | [11]; at 100.0 µM 2% | [12]; at 1.2 µM 3% | [12]; at 3.7 µM 2% | [12]; at 11.0 µM 2% | [12]; at 33.0 µM -14% | [12]; at 100.0 µM 4% | [14]; [17] 21% | [14]; [18] 44% | [15]; at 1.2 µM -5% | [15]; at 3.7 µM -4% | [15]; at 11.0 µM 5% | [15]; at 33.0 µM 0% | [15]; at 100.0 µM 3%
active: [16]; [18] 73% | [16]; at 50.0 µM 89.2% | [14]; at 50.0 µM 92.2%
